Assay results as given in PubChem BioAssay (NCATS).
Inconclusive results are not listed. A call without a number means that no potency is given here. The source made the active and inactive calls. Calls come from the whole dose curve; as a rule, active = well fitted curve in the direction sought with a large enough effect; inconclusive = small, poorly fitted or top-dose-only effect, or another doubt; inactive = no such curve, though single readings can be large; an effect the other way counts as inactive or inconclusive. Square brackets hold non-standard residues; d marks the D form. Peptide text beside a SMILES is read from it. * marks the point of attachment. ξ: configuration not given here. Hexanoyl = CCCCCC(=O)*; ξL = CC(C)CC(N)C(=O)O

Tests used:
[1] = OV-KATE Cancer Cell Toxicity qHTS against the NCATS CANVASS Library (AID 1347345); note: potency is the fitted concentration of half-maximal effect
Method in brief: (§1)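 ATP content after 72 h treatment, detected by CellTiter-Glo luminescence (15min room-temperature development), reflects cell viability. Wells contained 1000 cells and received compounds at 11 concentrations.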

[2] = HPAF-II Cancer Cell Toxicity qHTS against the NCATS CANVASS Library (AID 1347346); note: nearly all actives have a fitted effect of over 55% in size; note: potency is the fitted concentration of half-maximal effect
Method in brief: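 1000 HPAF-II cells/well; 4 h pre-incubation; 11-pnt compound titration; 72 h, 37 degrees C/5% CO2; CellTiter-Glo, 15 min RT; luminescence read.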

[3] = UWB1.289 Cancer Cell Toxicity qHTS against the NCATS CANVASS Library (AID 1347347); note: nearly all actives have a fitted effect of over 60% in size; note: potency is the fitted concentration of half-maximal effect
Method in brief: as §1

[4] = OV-SAHO Cancer Cell Toxicity qHTS against the NCATS CANVASS Library (AID 1347348); note: nearly all actives have a fitted effect of over 55% in size; note: potency is the fitted concentration of half-maximal effect
Method in brief: as §1

[5] = Panc-1005 Cancer Cell Toxicity qHTS against the NCATS CANVASS Library (AID 1347349); note: nearly all actives have a fitted effect of over 60% in size; note: potency is the fitted concentration of half-maximal effect
Method in brief: as §1

[6] = SW1088 Cancer Cell Toxicity qHTS against the NCATS CANVASS Library (AID 1347350); note: nearly all actives have a fitted effect of over 75% in size; note: potency is the fitted concentration of half-maximal effect
Method in brief: as §1

[7] = COV-362 Cancer Cell Toxicity qHTS against the NCATS CANVASS Library (AID 1347352); note: series mostly up to about 38 µM
Method in brief: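 1000 cells/well, 4 h pre-incubation 37 °C/5% CO2; 11-pnt titration; 72 h; CellTiter-Glo 15 min RT, luminescence.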

[8] = A2780 Cisplatin Sensitive Ovarian Cancer Cell Toxicity qHTS against the NCATS CANVASS Library (AID 1347353); note: nearly all actives have a fitted effect of over 60% in size; note: potency is the fitted concentration of half-maximal effect
Method in brief: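 750 cells/well, 4 h settle; 11-pt cpd titration; 72 h, 37 °C, 5% CO2; ATPLite 10 min RT; luminescence read.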

[9] = target: Luciferin 4-monooxygenase (Photinus pyralis) (UniProt P08659); assay: Firefly luciferase counterscreen qHTS: Assay Interference Panel against the NCATS CANVASS Library (AID 1347363); note: series mostly up to about 57 µM
Sequence of Luciferin 4-monooxygenase (Photinus pyralis) (P08659 whole entry, looked up): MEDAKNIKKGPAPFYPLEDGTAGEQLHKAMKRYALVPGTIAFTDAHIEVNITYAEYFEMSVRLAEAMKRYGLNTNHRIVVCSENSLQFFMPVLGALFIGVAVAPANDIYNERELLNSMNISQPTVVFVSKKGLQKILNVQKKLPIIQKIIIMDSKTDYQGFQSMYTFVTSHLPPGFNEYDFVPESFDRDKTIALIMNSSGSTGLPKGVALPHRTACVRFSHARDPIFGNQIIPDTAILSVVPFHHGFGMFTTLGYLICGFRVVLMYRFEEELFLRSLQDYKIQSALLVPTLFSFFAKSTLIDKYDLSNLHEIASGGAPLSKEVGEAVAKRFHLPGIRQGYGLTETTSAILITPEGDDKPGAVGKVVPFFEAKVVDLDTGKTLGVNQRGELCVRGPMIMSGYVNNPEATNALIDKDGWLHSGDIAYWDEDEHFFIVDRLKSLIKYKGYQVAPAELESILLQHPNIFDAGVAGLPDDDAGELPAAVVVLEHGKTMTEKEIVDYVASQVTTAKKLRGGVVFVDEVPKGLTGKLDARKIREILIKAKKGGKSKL
Method in brief: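 Purified P. pyralis luciferase was added to compounds (11-point series) preincubated 15 min at room temperature with substrate containing 0.013 mM D-luciferin and 0.013 mM ATP; luminescence was read after 5 min.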

[10] = KB-8-5-11 Cancer Cell Toxicity qHTS against the NCATS CANVASS Library (AID 1347364); note: nearly all actives have a fitted effect of over 75% in size; note: potency is the fitted concentration of half-maximal effect
Method in brief: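 CellTiter-Glo luminescence after 72 h exposure; 500 KB-8-5-11 cells/well, DMEM/10% FBS, 37C, 5% CO2; compounds in 11-pt qHTS. Follow-up confirmation included medium with 1uM tariquidar.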

[11] = 10-beta competent E. coli microbial cell viability qHTS against the NCATS CANVASS Library (AID 1347376); note: series mostly up to about 46 µM
Method in brief: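 Luminescence from BacTiter-Glo ATP detection served as the viability read-out; bacteria (0.2 OD) had been incubated overnight at 37C with pin-transferred compounds at 11 concentrations.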

[12] = qHTS for Antimalaria activity screened against the NCATS CANVASS Library (AID 1347380); note: nearly all actives have a fitted effect of over 40% in size; note: potency is the fitted concentration of half-maximal effect
Method in brief: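 SYBR Green fluorescence (ex 485, em 535 nm) read after saponin/Triton lysis and 18 h further incubation; Dd2 asexual blood-stage parasites, 72 h compound exposure, 11-pt concentration series, 2.5% hematocrit, 0.3% parasitemia.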

[13] = Inflammasome Signaling qHTS Counterscreen: IL-1-beta AlphaLISA counterscreen against the NCATS CANVASS Library (AID 1347381);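 note: cell-free check with purified IL-1β in medium and no THP-1 cells; series mostly up to about 57 µM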
Method in brief: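 Here, no cellular stimulation occurs; compounds in an 11-point series meet 4 pg purified IL-1-beta directly. Bead-based AlphaLISA detection follows (1 h acceptor/antibody, then 30 min donor, dark, room temperature), with excitation at 680 nm.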

[14] = Cytotoxicity qHTS for assessment of Hepg2 cells membrane integrity screened against the NCATS CANVASS Library (AID 1347387)
Method in brief: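 LDH release read by fluorescence (560 nm ex/590 nm em) after CytoTox-ONE addition and 10 min RT; signal tracks lysed cells. HepG2, 2000 cells/well, plated overnight; compound 5 hr, 37C, 5% CO2, final 0.59 nM - 46 uM, 11 points.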

[15] = qHTS for Hypoxia signaling pathway (HIF-1) antagonists against the NCATS CANVASS Library (AID 1347374); note: nearly all actives have a fitted effect of over 60% in size; note: potency is the fitted concentration of half-maximal effect
Method in brief: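 Beta-lactamase reporter under HRE control in ME-180 cells; CoCl2 stimulus (60 uM solution as added), compounds 11-pt qHTS, 17 h 37C. CCF4 dye 2 h RT, 460/530 nm emission. CellTiter-Glo viability in same wells.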

[16] = DH5-alpha competent E. coli microbial cell viability qHTS against the NCATS CANVASS Library (AID 1347377); details: outcome: dose series up to 46.1 µM unless noted
Method in brief: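 Luminescent ATP read-out (BacTiter-Glo, 20 min RT) after overnight 37C culture of DH5-alpha E. coli with compounds; daunomycin control at 0.2 nM–9.2 uM final.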

[17] = qHTS for activators of Nrf2/ARE signaling pathway screened against the NCATS CANVASS Library (AID 1347391); note: nearly all actives have a fitted effect of over 60% in size
Method in brief: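 HepG2 ARE-bla; cpd 11-pt qHTS, 16 h 37C/5% CO2; CCF4 substrate 2 h RT; read ex 405 / em 460 + 530 nm. Viability by CellTiter-Glo luminescence, 30 min RT.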

[18] = qHTS for inhibitors of ER calcium dysfunction: SERCaMP assay screened against the NCATS CANVASS Library (AID 1347393); note: nearly all actives have a fitted effect of over 40% in size; note: potency is the fitted concentration of half-maximal effect
Method in brief: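 qHTS in SH-SY5Y reporter cells: 16 h compound pretreatment, 4 h thapsigargin, then secreted Gaussia luciferase measured by luminescence.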

[19] = target: Nuclear receptor subfamily 1 group I member 3 (Homo sapiens) (UniProt Q14994); assay: qHTS for Constitutive Androstane Receptor (CAR) Antagonist screened against the NCATS CANVASS Library (AID 1347372); note: potency is the fitted concentration of half-maximal effect
Sequence of Nuclear receptor subfamily 1 group I member 3 (Homo sapiens) (Q14994 whole entry, looked up): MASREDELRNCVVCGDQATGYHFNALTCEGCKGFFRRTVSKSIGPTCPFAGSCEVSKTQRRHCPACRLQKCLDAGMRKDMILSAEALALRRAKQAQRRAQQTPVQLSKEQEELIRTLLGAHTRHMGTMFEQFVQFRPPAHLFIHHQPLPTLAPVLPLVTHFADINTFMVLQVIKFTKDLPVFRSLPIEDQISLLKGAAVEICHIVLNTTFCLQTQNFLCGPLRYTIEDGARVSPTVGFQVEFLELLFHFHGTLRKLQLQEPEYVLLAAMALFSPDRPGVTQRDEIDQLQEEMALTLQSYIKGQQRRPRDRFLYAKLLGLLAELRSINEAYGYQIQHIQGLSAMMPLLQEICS
Method in brief: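 Cells were seeded and left 4hr to attach, then received compound at 11 concentrations and 50 nM CITCO. Following 24hr incubation, fluorescence viability and luciferase luminescence were read sequentially.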

[20] = HEK293 12hr Apoptosis Induction qHTS against the NCATS CANVASS Library (AID 1347361)
Method in brief: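 HEK293 cells (500/well) were exposed to an 11-point qHTS concentration series for 12 hours at 37 degrees C. Caspase-3/7 activity was then read by DEVD-substrate luciferase luminescence after 15 min at room temperature.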

SMILES | Potency [1] | Potency [2] | Potency [3] | Potency [4] | Potency [5] | Potency [6] | Potency [7] | Potency [8] | Potency [9] | Potency [10] | outcome [11] | Potency [12] | outcome [13] | outcome [14] | Potency [15] | outcome [16] | Potency [17] | Potency [18] | Potency [19] | outcome [20]
COC(=O)[C@@]12Oc3cccc(O)c3C(O)=C1C(=O)C[C@H](C)[C@H]2O | inactive | inactive | inactive | inactive | inactive | inactive | inactive | inactive | inactive | inactive | inactive | inactive | inactive | inactive | – | – | – | – | – | –
CC1(C)CC[C@]2(CO)CC[C@]3(C)C(=CCC4[C@@]5(C)CC[C@H](O)C(C)(C)C5CC[C@]43C)C2C1 (some centres not stated) | inactive | inactive | inactive | inactive | inactive | inactive | inactive | inactive | – | inactive | inactive | – | inactive | inactive | inactive | inactive | inactive | inactive | – | –
C/C=C/[C@H]1[C@H]2C(=O)c3c(O)c(C)c(O)c(C)c3[C@]1(C(=O)O)C(=O)C=C2C | inactive | inactive | inactive | inactive | inactive | inactive | inactive | inactive | inactive | inactive | inactive | inactive | inactive | inactive | inactive | inactive | inactive | inactive | inactive | –
C[C@@]12CCC[C@@](C)(C(=O)O)[C@H]1CC[C@@]13C[C@@H](CC[C@H]12)[C@](C)(O)C3 | inactive | inactive | inactive | inactive | inactive | inactive | inactive | inactive | – | inactive | inactive | inactive | inactive | inactive | inactive | inactive | – | inactive | – | –
[C-]#[N+][C@@]12C(=O)[C@@H]3[C@@H](O[C@@]4(C(=O)N(C)c5cccc1c54)C3(C)C)C(=O)[C@@]2(C)C=C | inactive | inactive | inactive | inactive | inactive | inactive | inactive | inactive | inactive | inactive | – | – | – | inactive | 2.98 µM (active) | inactive | inactive | – | inactive | inactive
C=C(C)C(=O)O[C@H]1C[C@@]2(C)OC(=CC2=O)/C(C)=C\[C@H]2OC(=O)C(=C)[C@H]12 | 2.11 µM (active) | 6.68 µM (active) | 9.41 µM (active) | 5.29 µM (active) | 1.88 µM (active) | 6.68 µM (active) | – | 0.662 µM (active) | inactive | 2.96 µM (active) | inactive | 0.265 µM (active) | inactive | – | 1.67 µM (active) | inactive | – | 0.216 µM (active) | 11.7 µM (active) | –
CN1C(=O)C(=O)N2C(=C[C@]3(c4c[nH]c5ccccc45)c4ccccc4N[C@H]23)C1=O | inactive | inactive | inactive | inactive | inactive | inactive | inactive | inactive | – | inactive | inactive | – | inactive | inactive | inactive | inactive | inactive | inactive | inactive | inactive
COc1ccc([C@@H]2c3cc4c(cc3C(=O)C(C)C2C)OCO4)cc1OC (some centres not stated) | inactive | inactive | inactive | inactive | inactive | inactive | inactive | inactive | – | – | inactive | – | inactive | inactive | inactive | inactive | – | 7.67 µM (active) | inactive | inactive
CCCCCC(=O)N[C@@H](CC(C)C)C(=O)N[C@H](C=O)CCC(=O)O (Hexanoyl-Leu-Glu-aldehyde) | inactive | inactive | inactive | inactive | inactive | inactive | inactive | inactive | – | inactive | inactive | – | inactive | inactive | inactive | inactive | inactive | inactive | inactive | –
C=C1C[C@]23C=CC(=O)[C@@](C)(CCCC(C)C(=O)N[C@@H](CO)C(=O)O)[C@@H]2C[C@@H]1CC3 (some centres not stated) | inactive | inactive | inactive | inactive | inactive | inactive | inactive | inactive | inactive | inactive | – | inactive | inactive | inactive | inactive | inactive | inactive | inactive | inactive | inactive
C=C(Cl)[C@](Cl)(CBr)CC[C@@H](Br)C(C)(C)Cl | 10.6 µM (active) | 6.68 µM (active) | 14.9 µM (active) | inactive | 3.75 µM (active) | 2.98 µM (active) | inactive | – | inactive | 9.35 µM (active) | inactive | – | – | – | – | inactive | – | – | inactive | –
CCC(C)=C1OC(=O)[C@H](C)[C@H](O)[C@H](Cc2cccnc2)NC(=O)C(NC(=O)c2ncccc2O)C(C)OC1=O (some centres not stated) | inactive | inactive | inactive | inactive | inactive | inactive | inactive | inactive | inactive | inactive | inactive | inactive | inactive | inactive | – | – | inactive | – | inactive | –
CN1CC[C@@]23c4ccccc4N[C@@H]1[C@@]21CCN(C)[C@@H]3Nc2ccccc21 | inactive | inactive | inactive | inactive | inactive | inactive | inactive | inactive | – | inactive | inactive | 0.0075 µM (active) | inactive | – | – | inactive | inactive | – | inactive | inactive
CC[C@@H](C)[C@H]1NC(=O)C(CC(C)C)NC(=O)[C@@H](CC(C)C)NC(=O)[C@H](Cc2c[nH]c3ccccc23)NC(=O)CNC(=O)[C@@H](CC(N)=O)NC1=O (stereo partly drawn) (cyclo(GW[dL][ξL][dI][dN])) | inactive | inactive | inactive | – | inactive | 11.9 µM (active) | inactive | inactive | inactive | – | inactive | – | – | – | – | inactive | inactive | inactive | inactive | inactive
O=Cc1ccc2n1C[C@]1(C[C@H](O)[C@@H](CO)O1)OC2 | inactive | inactive | inactive | inactive | inactive | inactive | inactive | inactive | – | inactive | inactive | inactive | inactive | – | inactive | inactive | inactive | inactive | inactive | –
COC(=O)[C@]1([C@H]2CCC(=O)O2)CC(=O)c2c(O)cc(C)cc2O1 | inactive | inactive | inactive | inactive | inactive | inactive | inactive | inactive | – | inactive | – | – | inactive | – | inactive | inactive | inactive | inactive | – | inactive
C[C@@]1(CCC(=O)Nc2c(O)ccc(C(=O)O)c2O)C(=O)C=C[C@]23C[C@H]4C[C@H](O[C@@]4(C)C2)C31 (some centres not stated) | inactive | inactive | inactive | inactive | inactive | inactive | inactive | inactive | inactive | inactive | – | – | inactive | – | inactive | inactive | inactive | inactive | inactive | –
CC(=O)c1c(C)cc2c(c1O)C(=O)c1c(O)cc(O)cc1C2=O | inactive | inactive | inactive | inactive | inactive | inactive | inactive | inactive | inactive | inactive | inactive | inactive | inactive | inactive | inactive | inactive | inactive | inactive | – | inactive
